Test results reported in PubChem BioAssay AID1851 (National Center for Advancing Translational Sciences (NCATS), 2009).
Screen size: about 16,000 compounds; about 5,800 (36%) were called active. Inconclusive results (about 23%) are left out. Calls come from the whole dose curve; as a rule, active = well fitted curve in the direction sought with a large enough effect; inconclusive = small, poorly fitted or top-dose-only effect, or effect the other way; inactive = no such curve, though single readings can be large or run the other way. The list shows a part of the results.

molecular target: Cytochrome P450 2C19 (Homo sapiens) (UniProt P33261); assay: Cytochrome panel assay with activity outcomes; conditions: recombinant CYP, pro-luciferin dealkylation, luminescence, p450-cyp2c19; series mostly up to 57.1 µM
% is set by controls: 0 for no effect and ±100 for the full control effect.

Cytochrome P450 2C19 (Homo sapiens), sequence (P33261 whole entry, looked up): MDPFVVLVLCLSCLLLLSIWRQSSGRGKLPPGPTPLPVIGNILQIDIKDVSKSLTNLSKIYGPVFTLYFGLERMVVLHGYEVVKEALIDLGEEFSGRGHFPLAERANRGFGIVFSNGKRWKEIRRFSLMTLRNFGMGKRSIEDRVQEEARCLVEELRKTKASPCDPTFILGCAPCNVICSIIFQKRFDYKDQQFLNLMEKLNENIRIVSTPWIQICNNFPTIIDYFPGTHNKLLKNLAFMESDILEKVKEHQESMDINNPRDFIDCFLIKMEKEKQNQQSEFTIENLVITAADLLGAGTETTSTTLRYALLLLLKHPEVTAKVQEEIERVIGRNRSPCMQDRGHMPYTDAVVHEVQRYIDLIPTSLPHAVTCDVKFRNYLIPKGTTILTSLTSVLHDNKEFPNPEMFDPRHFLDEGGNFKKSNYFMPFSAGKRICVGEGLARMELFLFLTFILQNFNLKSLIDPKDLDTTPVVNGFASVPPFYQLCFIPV

AC50, active:
Cc1ccc(C(=O)CN(C(=O)c2ccc(Cl)cc2)N2C(=O)c3ccccc3C2=O)cc1 15.8 µM
C[C@H](N)C(=O)OC(C)(C)Cc1ccc(Cl)cc1 3.98 µM
CCOC(=O)C(CC)(CC)C(=O)/C=C/c1ccc(Br)cc1 2.82 µM
CCCCCC(=O)Nc1cccc(-c2nc3ncccc3o2)c1 14.1 µM
O=c1oc2c(CN3CCOCC3)c(O)ccc2c2ccccc12 14.1 µM
COc1ccc2c(c1)c(CC(=O)O)c(C)n2Cc1ccc(Cl)cc1 10 µM
CN(C)S(=O)(=O)c1cc([N+](=O)[O-])ccc1N1CCCCCC1 5.01 µM
COc1ccc(NC(C)=O)cc1NC(=O)CN1CCN(CC(=O)Nc2ccccc2Cl)CC1 7.94 µM
COc1ccc2[nH]cc(CCNc3nc(-c4ccoc4)nc4ccccc34)c2c1 1.58 µM
Cc1cc(=O)oc(C)c1C(=O)N1CCCCC1 4.47 µM
COc1ccccc1-c1cncnc1Nc1ccc(F)cc1 5.01 µM
CS(=O)(=O)c1nc(-c2ccccc2)cc(-c2ccccc2)c1C#N 0.794 µM
O=C(Oc1ccccc1)N1CCC[C@@]2(CCN(c3ccccn3)C2)C1 5.01 µM
COC(=O)CNC(c1ccccc1Cl)c1cc(Br)ccc1NC(=O)CCN1CCOCC1 (configuration not stated) 28.2 µM
Cc1cc(C(=O)OCC(=O)NCCC(C)C)c2ccccc2n1 14.1 µM
CCOC(=O)c1nc2sc(C)c(C)c2c(=O)[nH]1 10 µM
CC(C)N(C(=O)CSc1nc2ccccc2n1-c1ccccc1)C(C)C 7.94 µM
COc1ccc([N+](=O)[O-])cc1NC(=S)NC(NC(=O)Cc1ccc(OC)c(OC)c1)C(Cl)(Cl)Cl (configuration not stated) 0.708 µM
CCOc1ccccc1C1C(C(N)=O)=C(C)Nc2nc(-c3ccc(OC)cc3)nn21 (configuration not stated) 10 µM
CC1=NN(c2ccc(C)cc2C)C(=O)C1C(c1ccccc1)C1C(=O)N(c2ccc(C)cc2C)N=C1C (configuration not stated) 4.47 µM
CC(C)(Oc1ccc(Cl)cc1)C(=O)Nc1cccnc1 2.51 µM
CC(C(=O)NC1CCCC1)N(C(=O)c1ccc(-c2ccccc2)[nH]1)c1ccccc1F (configuration not stated) 3.98 µM
Cc1nn(S(=O)(=O)c2cccs2)c(C)c1Sc1ccc([N+](=O)[O-])cc1 0.562 µM
O=C(NCc1ccccc1)c1sc(=S)n2c1[nH]c(=O)c1ccccc12 11.2 µM
CCC(=O)Nc1cccc(C(=O)/C=C/c2ccccc2)c1 5.62 µM
CCOc1ccc(N(C(C)C(=O)N/N=C(\C)c2cccc(NC(=O)c3ccccc3)c2)S(C)(=O)=O)cc1 (configuration not stated) 3.98 µM
CCN(CC)S(=O)(=O)c1ccc(OC)c(NC(=O)CSc2ccccc2)c1 11.2 µM
Cc1noc(C)c1COc1cccc(C(=O)OCC(=O)N2CC(=O)Nc3ccccc32)c1 3.16 µM
COc1cccc(OCCCOc2ccccc2C(C)C)c1 3.16 µM
CN(C)CCCN1c2ccccc2Sc2ccc3ccccc3c21 1 µM
CCOC(=O)C(=Cc1ccc(-c2ccsc2C(=O)OC)o1)C(=O)OCC 2.82 µM

AC50, inactive:
CN(C)C(=O)c1ccc(-c2nc(NCc3cccnc3)c3ccccc3n2)cc1
O=C(O)CP(=O)(O)O
CN(CC(=O)O/N=C(\N)c1ccccn1)S(=O)(=O)c1ccccc1
O=C(c1cnccn1)N1CCC2(CC1)CN(c1ccccc1)C2
FC(F)(F)c1ccccc1-c1nc(NCCN2CCOCC2)c2ccccc2n1
Cc1ccc(C)c(/C(O)=C2\C(=O)C(=O)N(Cc3cccnc3)C2c2cccnc2)c1 (configuration not stated)
[N-]=[N+]=Nc1ccc(C(=O)CSC[C@@H](NC(=O)CC[C@@H](N)C(=O)O)C(=O)NCC(=O)O)cc1
COc1ccc(C(=O)N2CC3(CC(c4cccc([N+](=O)[O-])c4)=NO3)C[C@H]2C(=O)NCC(N)=O)cc1 (some centres not stated)
CC(C)CN1CC[C@@]2(CCCN(C(=O)c3csnn3)C2)C1
CCCNC(=O)N1N=C(c2ccc(N)cc2)c2cc3c(cc2[C@H]1C)OCO3
CCOc1ccc(-n2cc(C(=O)NCc3ccco3)c3cc(OC)c(OC)cc3c2=O)cc1
O=C(CO)N/N=C/c1ccccc1F
Cc1ccc(OC[C@H](O)[C@H](C)NC(C)C)c2c1CCC2
CCNc1ncc2nc(-c3cc(F)cc(F)c3)c(=O)n(-c3ccc(OC)cc3)c2n1
COC(=O)N1CCC2(CCN(Cc3ccccc3OC)CC2)CC1
CC(C)(C)[C@@]1(O)CCN2C[C@@H]3c4ccccc4CCc4cccc(c43)[C@@H]2C1
CCCCCC(=O)Nc1cc2[nH]c(=O)cc(COC)c2cc1C
COC(=O)C(NC(=O)c1ccccc1)=C1C=C(C)OC(C)=C1
CCNC(=S)N1CC(C)OC(C)C1 (configuration not stated)
Cc1noc(C)c1-c1nc(N2CCN(C)CC2)c2ccccc2n1
CC(C)(Oc1ccc(CCNC(=O)c2ccc(Cl)cc2)cc1)C(=O)O
CN(c1ccc(C(=O)NC2CC3CCC2C3)cc1)S(C)(=O)=O (configuration not stated)
NS(=O)(=O)c1cc2c(cc1Cl)N[C@@H](C(Cl)Cl)NS2(=O)=O
COC(=O)N1CCC2(CC1)CN(C(=O)Nc1ccccc1)C2
COc1ccc(NC(=O)N2CC[C@@]3(CCCN(C(=O)c4cc(C(F)(F)F)cc(C(F)(F)F)c4)C3)C2)cc1
COC(=O)[C@@H]1[C@@H]2C[C@H]3c4[nH]c5cc(OC)ccc5c4CCN3C[C@@H]2C[C@H](OC(=O)c2cc(OC)c(OC)c(OC)c2)[C@H]1OC
CN1CCc2cc(Cl)c(O)cc2[C@H](c2ccccc2)C1
O=C(CN1C(=O)c2cccc3cccc(c23)C1=O)N1CCCCCC1
O=C(O)Cc1ccc(O)c(O)c1
NC1CCN(c2cccc(Cl)n2)CC1

activity, negative = inhibition, inactive:
Cc1cc(C)nc(NS(=O)(=O)c2ccc(N)cc2)n1 -5.99% [at 25.6 µM]
O=C(O)[C@@H](O)[C@@H](O)[C@@H](O)[C@@H](O)C(=O)O (tested in a mixture with another compound) 9.98% [at 25.6 µM]
CO[C@@H](C(C)C)[C@@H](C)[C@@H]1OC(=O)C[C@@H]1O 2.42% [at 11.4 µM]
O=C(O)[C@@H]1CS[C@@]2(CCCN(Cc3ccccc3)C2)N1 7.34% [at 11.4 µM]
CC(C)(C)CC(C)(C)c1ccc(O)c(C[N+](C)(C)[O-])c1 -6.26% [at 11.4 µM]
c1ccc(C2=NN[C@@H]3c4ccccc4-c4ccccc4N3C2)cc1 -22.1% [at 11.4 µM]
